PubChem BioAssay AID504834 (National Center for Advancing Translational Sciences (NCATS), 2011)
The campaign covered roughly 320,000 compounds. About 22,000 (6.9%) were called active. Another 27% or so got no clear call; they are omitted. The full list was thinned out, with actives kept by preference. Unmarked numbers belong to inactive results. The call rests on the fitted dose curve; in most records, active means well fitted inhibition curve with a large enough effect; inconclusive means small, poorly fitted or top-dose-only effect, or another doubt; inactive means no such curve, though single readings can be large or run the other way.

Assay: Primary qHTS for delayed death inhibitors of the malarial parasite plastid, 96 hour incubation
Details: P. falciparum luciferase reporter growth; series mostly up to 28.7 µM; activity change, negative = inhibition: at the top concentration
Procedure, shortened: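 Compounds incubated with erythrocytes infected by luciferase-expressing P. falciparum (2% hematocrit, 0.05% parasitemia final) for 96 hours, 37 C in 5% CO2. Growth inhibition scored as decreased luciferase luminescence.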
On the % scale 0 is the no-effect control and ±100 the full control effect; potency means the concentration at half of the fitted maximal effect.

SMILES	activity change, negative = inhibition [%]	Potency
Cc1ccc(Cc2cnc(NC(=O)/C(C#N)=C/c3ccc(-c4cccc([N+](=O)[O-])c4)o3)s2)cc1	48.8	
O=C(C1=C[C@H](c2ccc(C(F)(F)F)cc2)C[C@H](OCc2ccc(CO)cc2)O1)N1CCN(Cc2ccccc2)CC1		13.1 µM (active)
O=C(CCNC(=O)c1ccc([N+](=O)[O-])cc1)NC1CCCCC1	1.74	
Cc1nc2nc(COc3ccccc3)[nH]n2c(=O)c1Cc1ccccc1	29	
Cc1ccc(NC(=O)Cn2c(C)csc2=O)cc1	57.6	
CC1(C)CC(=O)C=C(N2CCCC2)C1	243	
CN(C)CC(O)COc1ccc(C(C)(C)c2ccc(OCC(O)CN(C)C)cc2)cc1 (stereo not drawn)	53	
CC(C)Oc1cccc(C(=O)C2CCCN(C3CCOCC3)C2)c1 (stereo not drawn)	-13.1	
CCc1nn(CCCC(=O)NC(C)c2ccccc2)c(=O)c2cc3occc3n12 (stereo not drawn)	0.559	
O=C(COC(=O)c1cccs1)Nc1ccccc1Cl	10.8	
O=C(CNC(=O)c1ccc2ccccc2c1)Nc1ncccc1O	127	
COc1ccc(/C=C2\SC(=S)N(CCC(=O)Nc3ccccn3)C2=O)cc1OC	79.2	
CC(Oc1ccccc1)C(=O)Nc1oc(-c2ccco2)c(-c2ccco2)c1C#N (stereo not drawn)	-5.03	
CCOc1ncccc1C(=O)NCCc1ccc(OC)cc1	-2.75	
CCOC(=O)C1=C(c2ccccc2)NC(=O)NC1c1cc(OC)c(OC)cc1OC (stereo not drawn)	12.3	
CCOC(=O)c1[nH]c2c(c1-c1ccccc1)C(=O)CC(c1ccc(Cl)cc1)C2 (stereo not drawn)		9.28 µM (active)
CCN(c1ccccc1)S(=O)(=O)c1cc2c(cc1C)n(C)c(=O)c(=O)n2C	7.83	
COCCN(Cc1ccccc1)C(=O)Cc1ccc(S(=O)(=O)N2CCOCC2)s1		9.28 µM (active)
Cc1csc(NC(=O)CSc2nnc(-c3cccnc3)o2)n1	-15.7	
Cc1cccc(C)c1NC(=O)CSc1nnc(-c2ccccc2)n1Cc1ccc2c(c1)OCO2	5.46	
CCNC(=O)N1CCCC(C(=O)c2ccc(-c3ccccc3)cc2)C1 (stereo not drawn)		10.4 µM (active)
C[C@H](NC(=O)c1ccccc1)C(=O)OCC(=O)c1c[nH]c2ccccc12	22.5	
O=C1NCCn2nc3ccccc3c21	0	

SMILES	activity change, negative = inhibition [%]	Potency
COc1ccccc1N1CCN(C(=O)Cn2nnc(-c3cccs3)n2)CC1	3.57	
O=C(O)C(NS(=O)(=O)c1cccc2nsnc12)c1ccccc1 (stereo not drawn)	19.4	
O=C(O)c1ccccc1C(=O)Nc1nc(-c2ccccc2)cs1	0.357	
Oc1c(Cl)cc(Cl)cc1/C=N/c1ncn[nH]1	13.7	
Cc1ccnc(NC(=O)CNC(=O)c2ccccc2)c1	112	
COc1ccc(NC(=O)CC(NC(C)c2ccccc2)C(=O)O)cc1 (stereo not drawn)	44.3	
Cc1ccccc1N1CCN(CCCN2C(=O)C3CCCCN3C2=O)CC1 (stereo not drawn)	7.49	
CCOc1ccc(-n2c(SCC(N)=O)nnc2-c2ccco2)cc1		3.7 µM (active)
Cc1cc([N+](=O)[O-])ccc1NC(=O)C1CCCO1 (stereo not drawn)	59.8	
Cc1ccc(S(=O)(=O)NCC(=O)N(CC(=O)NCC2CCCO2)c2cccc(F)c2)cc1 (stereo not drawn)	38.5	
CC(C)Cc1nnc(NC(=O)CN2C(=O)NC3(CCCCC3)C2=O)s1	-3.02	
COc1cc2c(cc1OC)CC(=O)N(CCCN(C)C[C@H]1Cc3cc(OC)c(OC)cc31)CC2	15.7	
Cc1ccc(Cl)c(NC(=O)CN2CCN(C=O)CC2)c1	23.5	
Cc1ccc(S(=O)(=O)NC(=O)c2cccc(C)c2)cc1	24	
Cc1cc(C(=O)NNC(=O)c2ccccc2O)c(C)o1	57.1	
COc1ccc(C(CNC(=O)c2ccc(NS(=O)(=O)c3ccc(F)c(C)c3)cc2)N(C)C)cc1 (stereo not drawn)	-24.6	
Cc1ccc2c(c1)C(c1ccccc1)N(C(=O)c1ccc(F)cc1)CC(=O)N2 (stereo not drawn)	24.6	
Cc1ccc(OCC(=O)OC(C)CN(C)Cc2ccccc2)cc1 (stereo not drawn)	8.03	
Cn1c(=O)[nH]c(=O)c2c1nc(Br)n2CCCCSc1nc2ccccc2o1	30.3	
Cc1cc(C(=O)N/N=C\C(Br)=C\c2ccccc2)c(C)o1	11.7	
COc1cc(OC)cc(C(=O)NCCSCc2ccc(Cl)cc2)c1	15.3	
Cc1cc(C)c2nc(N(CCN(C)C)C(=O)/C=C/c3cccs3)sc2c1		6.57 µM (active)
O=C(CN(C(=O)c1nsc(Cl)c1Cl)c1cccc(F)c1)NC1CCCC1	-1.32	

SMILES	activity change, negative = inhibition [%]	Potency
Cc1n[nH]c(C)c1S(=O)(=O)N1CCCC(C(=O)Nc2ccc(Br)cc2)C1 (stereo not drawn)	-16.5	
C/C=C/c1ccc(OCCOc2ccc(C=O)cc2OC)c(OC)c1	-8.36	
CCOC(=O)c1c(NC(=S)NC(=O)/C=C/c2cccs2)sc(C)c1C	0	
C[C@@H](NC(=O)[C@@H]1Cc2ccccc2CN1)C(=O)NC1CCCC1	-9.37	
CCOC(=O)c1cc(NC(=O)c2ccc(Cl)cc2)c(=O)oc1-c1ccccc1	0	
Cc1ccc(S(=O)(=O)N2CCN(C)CC2)cc1C(=O)NC1CCCCC1	-14.8	
O=C(Nc1cccnc1)c1cc([N+](=O)[O-])ccc1Cl	-2.06	
COc1cccc(C(=O)Nc2ccc(N3CCN(C(=O)c4ccco4)CC3)cc2)c1	15.5	
CCC(C)N1CC(=O)N2Cc3[nH]c4ccccc4c3C[C@H]2C1=O (stereo partly drawn)	3.67	
Cc1cccn2c(CNCC(C)Oc3cccnc3)c(C(=O)N3CCOCC3)nc12 (stereo not drawn)	2.34	
CCOCC(=O)Nc1sc2c(c1C(=O)OCC)CCCC2	50	
COc1ccc(-c2oc3ncn(Cc4ccco4)c(=N)c3c2-c2ccc(OC)cc2)cc1		6.57 µM (active)
COc1cc(CNCc2ccc(OC)c3ccccc23)cc(OC)c1OC	-15.6	
COc1cccc(-c2nnc(NC(=O)c3ccc(S(=O)(=O)N(CC(C)C)CC(C)C)cc3)o2)c1		1.65 µM (active)
COc1ccc(CNC(=O)Cc2ccc(-c3ccccc3)cc2)cc1OC	-17.7	
C/C(=C\c1ccco1)CN1CCC(N2CCC(C(=O)N3CCOCC3)CC2)CC1		5.86 µM (active)
Oc1ccc(N=Nc2nccs2)c(O)c1		11.7 µM (active)
Cc1ccc(NC(=O)NNC(=O)c2sccc2-n2cccc2)cc1	42.9	
C#CCOCCOCCOCCNc1nc(N2CCN(C(=O)CCCCCCCCCCNC(=O)[C@H]([C@@H](C)CC)n3cc(CCCCN=C(N)N)nn3)CC2)nc(N2CCN(C(=O)CCCCCCCCCCNC(=O)[C@H](CO)n3cc(CCCSC)nn3)CC2)n1		0.37 µM (active)
COC(=O)Cn1cnc2scc(-c3ccc(C)c(C)c3)c2c1=O		10.4 µM (active)
Cc1ccc(C(=O)OCC(=O)NCc2cc(C)c(O)c(C)c2)cc1S(=O)(=O)N1CCCCC1		14.7 µM (active)
Cc1ccc(NC(=O)Cc2nnc(SCC(=O)Nc3nncs3)n2C)cc1	-28.1	
